Assay results from the supplement of paper PMC10849652.
Targets with a hit are over-represented here; the source holds about 8,800 in all. About 0.5% of all pairs of compound and target were hits.

Experiments:
Test in all cases: log2 fold change, soluble protein after heating vs DMSO (PISA); higher = thermal stabilisation; K562 lysate, 10 uM; active = over 0.2 and 3.5 SD of the protein, either way, in both replicates (recomputed)
Tubastatin A = compound: CN1CCc2c(c3ccccc3n2Cc2ccc(C(=O)NO)cc2)C1 [Tubastatin A]
In short: (§1)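 Dounce homogenisation of K562 pellets in PBS pH 7.4 with 1 mM MgCl2 produced a crude extract, used at 1 mg/mL protein. Exposure to 10 μM compound lasted 30 min, and aliquots were then heated for 3 min across 48°C-58°C, pooled and brought to 0.5% NP-40 at 4°C. The supernatant after 21,000xg for 90 min was quantified by TMTpro 16plex LC-MS/MS with channel sums equalised. Duplicate values are given as log-two fold change in thermal stability relative to solvent controls.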

alisertib = compound: COc1cc(Nc2ncc3c(n2)-c2ccc(Cl)cc2C(c2c(F)cccc2OC)=NC3)ccc1C(=O)O [alisertib]
In short: as §1

gefitinib = compound: COc1cc2ncnc(Nc3ccc(F)c(Cl)c3)c2cc1OCCCN1CCOCC1 [gefitinib]
In short: as §1

pictilisib = compound: CS(=O)(=O)N1CCN(Cc2cc3nc(-c4cccc5[nH]ncc45)nc(N4CCOCC4)c3s2)CC1 [pictilisib]
In short: as §1

crizotinib = compound: C[C@@H](Oc1cc(-c2cnn(C3CCNCC3)c2)cnc1N)c1c(Cl)ccc(F)c1Cl [crizotinib]
In short: as §1

doramapimod = compound: Cc1ccc(-n2nc(C(C)(C)C)cc2NC(=O)Nc2ccc(OCCN3CCOCC3)c3ccccc23)cc1 [doramapimod]
In short: as §1

bafetinib = compound: Cc1ccc(NC(=O)c2ccc(CN3CC[C@H](N(C)C)C3)c(C(F)(F)F)c2)cc1Nc1nccc(-c2cncnc2)n1 [bafetinib]
In short: as §1

defactinib = compound: CNC(=O)c1ccc(Nc2ncc(C(F)(F)F)c(NCc3nccnc3N(C)S(C)(=O)=O)n2)cc1 [defactinib]
In short: as §1

encorafenib = compound: COC(=O)N[C@@H](C)CNc1nccc(-c2cn(C(C)C)nc2-c2cc(Cl)cc(NS(C)(=O)=O)c2F)n1 [encorafenib]
In short: as §1

[1] = compound: COC(=O)[C@H](CCSC)NC(=O)C1=C(C=C(C=C1)NC[C@H](CS)N)C2=CC=CC=C2
In short: as §1

[2] = compound: COc1cc2nc(-c3cc(F)ccc3O)nc(N[C@@H]3CNC[C@H]3C(C)(C)O)c2cc1OC
In short: as §1

lapatinib = compound: CS(=O)(=O)CCNCc1ccc(-c2ccc3ncnc(Nc4ccc(OCc5cccc(F)c5)c(Cl)c4)c3c2)o1 [lapatinib]
In short: as §1

tozasertib = compound: Cc1cc(Nc2cc(N3CCN(C)CC3)nc(Sc3ccc(NC(=O)C4CC4)cc3)n2)n[nH]1 [tozasertib]
In short: as §1

[3] = compound: CNC(=O)C1=CC=CC=C1NC2=NC(=NC=C2Cl)NC3=C(C=C(C=C3)N4CCOCC4)OC
In short: as §1

[4] = compound: CNc1nc(-c2ccc3c(N)n[nH]c3c2)cc(N2C[C@@H](C(=O)NC3CCCCC3)CC[C@H]2C)n1
In short: as §1

duvelisib = compound: C[C@H](Nc1ncnc2nc[nH]c12)c1cc2cccc(Cl)c2c(=O)n1-c1ccccc1 [duvelisib]
In short: as §1

alvocidib = compound: CN1CC[C@H](c2c(O)cc(O)c3c(=O)cc(-c4ccccc4Cl)oc23)[C@H](O)C1 [alvocidib]
In short: as §1

[5] = compound: C[C@H](C1=CC=C(C=C1)C(=O)NC2=C3C=CNC3=NC=C2)N
In short: as §1

gandotinib = compound: Cc1cc(Nc2cc(CN3CCOCC3)c3nc(C)c(Cc4ccc(Cl)cc4F)n3n2)n[nH]1 [gandotinib]
In short: as §1

[6] = compound: Cc1cccc(CC(=O)N2CCc3c2ccc(-c2cn(C)c4ncnc(N)c24)c3F)n1
In short: as §1

Measured: log2 fold change

UBAP2L isoform 1 (UniProt Q14157)
inactive: Tubastatin A -0.006 | alisertib 0.032 | gefitinib -0.088 | pictilisib -0.116 | crizotinib 0.376 | doramapimod -0.26 | bafetinib 0.56

TEC (UniProt P42680)
inactive: defactinib 0.07 | encorafenib -0.044 | [1] -0.036 | alisertib -0.086 | [2] -0.028 | gefitinib -0.027 | lapatinib 0.007 | tozasertib -0.198

TEDC1 (UniProt Q86SX3)
UniProt Q86SX3, sequence (Q86SX3 whole entry, looked up): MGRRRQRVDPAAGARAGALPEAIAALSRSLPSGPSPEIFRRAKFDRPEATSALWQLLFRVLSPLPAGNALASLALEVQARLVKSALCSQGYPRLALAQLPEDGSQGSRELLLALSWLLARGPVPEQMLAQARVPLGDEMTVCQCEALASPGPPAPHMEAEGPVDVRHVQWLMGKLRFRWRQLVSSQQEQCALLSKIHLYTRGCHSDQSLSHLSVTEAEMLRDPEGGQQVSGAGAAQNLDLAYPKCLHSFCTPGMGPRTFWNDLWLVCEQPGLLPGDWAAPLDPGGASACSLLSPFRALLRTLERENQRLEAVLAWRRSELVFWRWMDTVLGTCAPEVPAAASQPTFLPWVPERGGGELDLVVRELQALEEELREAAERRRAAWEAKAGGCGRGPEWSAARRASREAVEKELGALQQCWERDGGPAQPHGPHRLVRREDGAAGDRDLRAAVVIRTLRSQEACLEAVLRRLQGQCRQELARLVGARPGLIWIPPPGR
inactive: Tubastatin A -0.254 | [3] 0.038 | [4] 0.051 | encorafenib 0.094 | [1] 0.047 | alisertib -0.019 | [2] -0.008 | gefitinib 0.047 | lapatinib -0.064 | crizotinib -0.078 | duvelisib 0.159 | tozasertib -0.103 | doramapimod 0.009

TRAF7 (UniProt Q6Q0C0)
inactive: alvocidib 0.058 | Tubastatin A -0.008 | defactinib 0.141 | [4] 0.025 | encorafenib 0.015 | [1] -0.11 | alisertib -0.05 | gefitinib -0.099 | crizotinib -0.01 | [5] -0.241 | duvelisib -0.029 | gandotinib -0.128 | tozasertib 0.124 | doramapimod 0.122 | [6] 0.127

UBAP2, A0A0D9SFI5
inactive: crizotinib -0.037 | doramapimod -0.056

TMPO isoform 2 (UniProt P42167)
UniProt P42167, sequence (P42167 whole entry, looked up): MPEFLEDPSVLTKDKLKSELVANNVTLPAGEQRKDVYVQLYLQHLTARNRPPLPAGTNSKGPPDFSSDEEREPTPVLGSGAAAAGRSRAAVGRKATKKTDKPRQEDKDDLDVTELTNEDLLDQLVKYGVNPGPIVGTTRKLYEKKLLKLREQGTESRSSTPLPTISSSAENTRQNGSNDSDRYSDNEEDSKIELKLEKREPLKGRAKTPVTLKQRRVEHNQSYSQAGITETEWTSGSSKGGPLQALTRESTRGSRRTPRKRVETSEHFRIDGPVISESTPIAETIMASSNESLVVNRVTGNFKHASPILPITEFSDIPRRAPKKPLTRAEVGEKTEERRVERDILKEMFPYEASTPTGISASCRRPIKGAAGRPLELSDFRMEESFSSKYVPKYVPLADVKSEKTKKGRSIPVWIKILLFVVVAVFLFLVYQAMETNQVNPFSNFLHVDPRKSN
inactive: defactinib 0.058 | [4] 0.186 | encorafenib -0.113 | [1] -0.14 | pictilisib 0.04 | duvelisib -0.041 | tozasertib -0.029 | bafetinib -0.026

TGFBR1 isoform 2 (UniProt P36897)
UniProt P36897, sequence (P36897 whole entry, looked up): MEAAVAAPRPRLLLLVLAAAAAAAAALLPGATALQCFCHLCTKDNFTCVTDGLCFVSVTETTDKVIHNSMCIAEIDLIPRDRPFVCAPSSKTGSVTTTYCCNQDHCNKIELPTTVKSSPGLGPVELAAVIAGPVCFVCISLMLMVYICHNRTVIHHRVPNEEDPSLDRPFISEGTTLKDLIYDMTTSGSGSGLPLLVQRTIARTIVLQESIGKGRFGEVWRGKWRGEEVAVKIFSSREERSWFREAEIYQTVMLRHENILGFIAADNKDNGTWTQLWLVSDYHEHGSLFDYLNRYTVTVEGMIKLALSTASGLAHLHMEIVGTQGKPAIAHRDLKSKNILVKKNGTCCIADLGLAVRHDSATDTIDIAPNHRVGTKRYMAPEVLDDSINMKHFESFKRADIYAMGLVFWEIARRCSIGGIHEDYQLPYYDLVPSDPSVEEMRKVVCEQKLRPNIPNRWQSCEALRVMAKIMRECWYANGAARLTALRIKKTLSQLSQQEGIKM
inactive: [3] 0.156 | [4] -0.004 | encorafenib -0.017 | [1] 0.077 | duvelisib -0.004 | tozasertib 0.022

TASP1 (UniProt Q9H6P5)
inactive: Tubastatin A 0.087 | [3] -0.119 | [4] 0.112 | encorafenib -0.035 | [1] 0.103 | alisertib -0.151 | [2] -0.048 | gefitinib -0.046 | lapatinib 0.009 | pictilisib -0.217 | crizotinib -0.086 | duvelisib 0 | tozasertib -0.002 | doramapimod 0.053 | bafetinib -0.235

TRIM3 (UniProt O75382)
inactive: [3] 0.06 | defactinib -0.095 | encorafenib 0.034 | [1] 0.041 | [2] 0.069 | lapatinib 0.009 | tozasertib -0.056

UBN1 (UniProt Q9NPG3)
inactive: alvocidib -0.176 | defactinib -0.044 | [4] -0.076 | encorafenib 0.059 | [1] 0.088 | [2] 0.09 | lapatinib -0.187 | crizotinib -0.042 | [5] -0.057 | duvelisib -0.092 | gandotinib 0.215 | tozasertib 0.069 | doramapimod -0.256 | [6] 0.308

THAP9 (UniProt Q9H5L6)
UniProt Q9H5L6, sequence (Q9H5L6 whole entry, looked up): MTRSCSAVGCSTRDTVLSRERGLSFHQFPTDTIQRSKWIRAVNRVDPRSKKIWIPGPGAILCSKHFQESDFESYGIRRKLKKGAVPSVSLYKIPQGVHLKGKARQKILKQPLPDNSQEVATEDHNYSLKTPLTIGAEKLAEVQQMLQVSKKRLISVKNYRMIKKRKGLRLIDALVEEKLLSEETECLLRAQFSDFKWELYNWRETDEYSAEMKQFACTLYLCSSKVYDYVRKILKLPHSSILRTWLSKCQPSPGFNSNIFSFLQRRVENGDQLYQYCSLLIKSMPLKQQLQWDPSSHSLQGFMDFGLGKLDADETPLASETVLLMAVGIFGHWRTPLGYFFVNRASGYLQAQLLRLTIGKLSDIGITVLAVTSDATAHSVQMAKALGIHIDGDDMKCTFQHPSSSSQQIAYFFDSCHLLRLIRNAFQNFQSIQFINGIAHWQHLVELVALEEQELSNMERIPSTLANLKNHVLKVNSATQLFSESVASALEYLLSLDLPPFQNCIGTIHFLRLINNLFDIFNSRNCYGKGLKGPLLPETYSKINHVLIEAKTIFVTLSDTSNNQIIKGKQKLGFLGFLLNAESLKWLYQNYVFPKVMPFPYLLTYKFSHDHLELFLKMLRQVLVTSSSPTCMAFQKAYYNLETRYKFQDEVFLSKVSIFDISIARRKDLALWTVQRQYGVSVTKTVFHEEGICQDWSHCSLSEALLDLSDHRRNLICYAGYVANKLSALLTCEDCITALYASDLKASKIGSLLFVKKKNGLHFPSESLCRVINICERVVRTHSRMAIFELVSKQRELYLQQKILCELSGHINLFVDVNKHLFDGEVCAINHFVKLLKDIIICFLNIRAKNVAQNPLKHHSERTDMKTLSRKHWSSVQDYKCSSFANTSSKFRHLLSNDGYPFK
inactive: alvocidib -0.249 | Tubastatin A 0.053 | defactinib -0.067 | [4] 0.476 | encorafenib -0.009 | [1] 0.085 | [2] 0.179 | lapatinib -0.035 | pictilisib -0.154 | crizotinib -0.203 | duvelisib 0.012 | gandotinib 0.429 | tozasertib -0.045 | doramapimod 0.009 | bafetinib -0.007 | [6] 0.323
active: [5] -0.675

UCP2 (UniProt P55851)
active: crizotinib -0.441
inactive: Tubastatin A 0.182 | defactinib 0.096 | alisertib 0.033 | gefitinib 0.045 | doramapimod -0.141

UBAP2 (UniProt Q5JV08)
inactive: alisertib -0.165 | gefitinib -0.139

TMEM14C (UniProt Q9P0S9)
UniProt Q9P0S9, sequence (Q9P0S9 whole entry, looked up): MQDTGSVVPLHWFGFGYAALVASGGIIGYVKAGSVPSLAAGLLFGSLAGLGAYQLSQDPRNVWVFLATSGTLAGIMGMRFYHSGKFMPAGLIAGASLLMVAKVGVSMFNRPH
inactive: [3] 0.033 | defactinib 0.205 | [4] 0.011 | encorafenib 0.004 | [1] 0.022 | alisertib -0.011 | [2] -0.168 | gefitinib 0.003 | lapatinib 0.123 | pictilisib 0.162 | crizotinib -0.087 | duvelisib 0.016 | tozasertib -0.099 | doramapimod 0.002 | bafetinib -0.094
active: Tubastatin A -0.463

TCF3 isoform 2 (UniProt P15923)
UniProt P15923, sequence (P15923 whole entry, looked up): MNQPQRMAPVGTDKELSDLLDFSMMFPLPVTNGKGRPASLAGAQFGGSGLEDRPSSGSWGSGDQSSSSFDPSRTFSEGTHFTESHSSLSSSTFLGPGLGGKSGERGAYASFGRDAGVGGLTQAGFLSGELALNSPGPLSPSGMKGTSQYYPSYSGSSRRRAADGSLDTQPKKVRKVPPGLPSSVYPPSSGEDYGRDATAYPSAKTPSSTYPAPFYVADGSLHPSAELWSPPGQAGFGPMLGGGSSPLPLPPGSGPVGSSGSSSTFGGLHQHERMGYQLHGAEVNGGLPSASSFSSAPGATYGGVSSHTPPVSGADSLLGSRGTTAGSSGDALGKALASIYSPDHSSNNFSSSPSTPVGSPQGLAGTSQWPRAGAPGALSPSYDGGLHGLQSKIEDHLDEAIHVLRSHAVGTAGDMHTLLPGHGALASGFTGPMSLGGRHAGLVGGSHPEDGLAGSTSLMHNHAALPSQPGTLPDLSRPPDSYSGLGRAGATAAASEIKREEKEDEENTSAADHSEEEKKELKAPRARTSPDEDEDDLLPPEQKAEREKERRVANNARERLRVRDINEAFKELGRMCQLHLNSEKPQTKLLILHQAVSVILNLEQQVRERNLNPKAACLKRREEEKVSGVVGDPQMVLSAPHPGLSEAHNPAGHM
inactive: Tubastatin A 0.055 | [3] 0.214 | crizotinib -0.048 | doramapimod 0.092

TCF20 (UniProt Q9UGU0)
inactive: alvocidib -0.017 | [3] 0.01 | [2] 0.167 | lapatinib -0.049 | pictilisib -0.034 | crizotinib 0.019 | [5] 0.011 | duvelisib 0.094 | gandotinib 0.108 | doramapimod -0.032 | bafetinib -0.001 | [6] -0.005
active: [4] 0.615

TFPI isoform 2 (UniProt P10646)
UniProt P10646, sequence (P10646 whole entry, looked up): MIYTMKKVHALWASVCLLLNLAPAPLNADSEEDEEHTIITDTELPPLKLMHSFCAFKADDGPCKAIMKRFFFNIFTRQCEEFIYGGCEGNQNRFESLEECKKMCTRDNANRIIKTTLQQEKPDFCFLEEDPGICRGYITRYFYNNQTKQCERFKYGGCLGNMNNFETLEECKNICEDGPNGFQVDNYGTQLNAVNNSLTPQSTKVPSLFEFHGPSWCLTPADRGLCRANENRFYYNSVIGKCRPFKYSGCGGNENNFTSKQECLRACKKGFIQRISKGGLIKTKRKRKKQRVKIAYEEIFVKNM
inactive: defactinib -0.109 | crizotinib 0.045 | doramapimod -0.121

TJP1 (UniProt H0Y3R8)
inactive: alvocidib 0.079 | [5] 0.068 | gandotinib -0.057 | [6] -0.063

TLK2 isoform 3 (UniProt Q86UE8)
inactive: alvocidib 0.007 | [5] 0.012 | gandotinib 0.009 | [6] -0.101

TTC37 (UniProt Q6PGP7)
UniProt Q6PGP7, sequence (Q6PGP7 whole entry, looked up): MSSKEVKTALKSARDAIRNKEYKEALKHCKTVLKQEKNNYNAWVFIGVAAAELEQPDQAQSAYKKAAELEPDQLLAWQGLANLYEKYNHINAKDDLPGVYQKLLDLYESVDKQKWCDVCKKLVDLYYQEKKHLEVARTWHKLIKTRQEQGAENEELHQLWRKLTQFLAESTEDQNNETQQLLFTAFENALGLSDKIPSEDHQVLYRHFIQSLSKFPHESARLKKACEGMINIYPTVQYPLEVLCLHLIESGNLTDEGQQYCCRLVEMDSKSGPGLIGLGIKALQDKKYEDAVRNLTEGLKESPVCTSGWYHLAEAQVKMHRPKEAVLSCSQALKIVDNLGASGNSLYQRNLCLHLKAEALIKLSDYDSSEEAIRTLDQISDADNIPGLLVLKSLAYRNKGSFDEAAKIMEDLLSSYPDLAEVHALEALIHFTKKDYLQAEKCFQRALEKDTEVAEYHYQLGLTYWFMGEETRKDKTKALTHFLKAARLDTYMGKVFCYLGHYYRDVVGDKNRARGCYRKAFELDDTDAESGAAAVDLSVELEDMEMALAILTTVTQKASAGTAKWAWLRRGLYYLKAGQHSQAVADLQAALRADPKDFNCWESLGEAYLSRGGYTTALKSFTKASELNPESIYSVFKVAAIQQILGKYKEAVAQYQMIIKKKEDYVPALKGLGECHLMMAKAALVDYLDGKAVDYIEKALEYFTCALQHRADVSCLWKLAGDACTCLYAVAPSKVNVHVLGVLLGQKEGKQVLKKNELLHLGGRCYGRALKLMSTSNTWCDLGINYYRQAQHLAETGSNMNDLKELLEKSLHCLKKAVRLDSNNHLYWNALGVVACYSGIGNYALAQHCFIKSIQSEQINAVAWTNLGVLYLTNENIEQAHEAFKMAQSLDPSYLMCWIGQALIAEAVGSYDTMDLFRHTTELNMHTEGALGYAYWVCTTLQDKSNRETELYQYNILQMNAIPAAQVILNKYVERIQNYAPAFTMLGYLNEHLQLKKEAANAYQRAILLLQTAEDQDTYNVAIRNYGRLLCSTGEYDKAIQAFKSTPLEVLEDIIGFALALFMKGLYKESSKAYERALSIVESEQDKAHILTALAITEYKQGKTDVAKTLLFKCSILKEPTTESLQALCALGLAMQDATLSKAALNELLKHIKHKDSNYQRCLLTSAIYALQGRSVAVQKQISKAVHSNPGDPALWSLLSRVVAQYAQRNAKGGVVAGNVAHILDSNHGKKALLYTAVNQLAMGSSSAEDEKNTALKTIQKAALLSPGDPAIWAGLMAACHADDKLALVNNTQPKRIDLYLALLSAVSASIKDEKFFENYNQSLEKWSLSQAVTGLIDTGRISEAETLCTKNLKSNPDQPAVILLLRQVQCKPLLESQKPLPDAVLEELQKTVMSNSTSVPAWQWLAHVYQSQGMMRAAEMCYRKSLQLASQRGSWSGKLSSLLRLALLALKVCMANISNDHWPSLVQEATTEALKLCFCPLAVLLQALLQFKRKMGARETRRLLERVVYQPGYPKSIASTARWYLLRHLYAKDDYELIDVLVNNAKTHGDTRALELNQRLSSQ
inactive: Tubastatin A 0.072 | [3] -0.13 | defactinib -0.061 | [4] 0.185 | alisertib 0.032 | [2] 0.043 | gefitinib 0.081 | lapatinib -0.157 | pictilisib -0.03 | crizotinib -0.202 | duvelisib 0.096 | doramapimod 0.069 | bafetinib -0.26

TNIK (UniProt C9J338)
active: [5] -0.443
inactive: alvocidib -0.155 | [3] -0.211 | defactinib -0.014 | [4] 0.306 | encorafenib -0.012 | [1] 0.005 | [2] 0.076 | lapatinib -0.042 | pictilisib -0.023 | crizotinib -0.075 | duvelisib 0.115 | gandotinib 0.344 | tozasertib 0.012 | doramapimod 0.005 | bafetinib -0.258 | [6] 0.344

TXNRD2 isoform 3 (UniProt Q9NNW7)
inactive: Tubastatin A 0.072 | [3] 0.194

TFPT (UniProt P0C1Z6)
inactive: [3] -0.041 | [2] 0.027 | lapatinib -0.004 | pictilisib 0.032 | duvelisib -0.005 | bafetinib -0.004
active: [4] 0.381

TLE3 (UniProt H0YL70)
inactive: [4] 0.153 | duvelisib 0.037

UBAP2L (UniProt F8W726)
inactive: defactinib 0.06 | [2] 0.093 | lapatinib -0.15 | crizotinib 0.098 | doramapimod -0.068

UBR4 isoform 4 (UniProt Q5T4S7)
inactive: Tubastatin A -0.337 | [3] -0.16 | defactinib -0.032 | [4] 0.144 | encorafenib -0.028 | [1] 0.062 | [2] 0.064 | lapatinib 0.146 | duvelisib -0.143 | tozasertib 0.079

TCF3 (UniProt X6REB3)
inactive: alvocidib -0.168 | defactinib -0.149 | [5] -0.081 | gandotinib 0.269 | [6] 0.105
